LmPK inh: blocks Leishmania mexicana pyruvate kinase activity. Q27686. purified LmPK, Kinase-Glo ATP luminescence, 1 h. Potency, µM (highest dose often 57.5 µM), for the others: at the highest dose activity change, negative = inhibition, usual class: inhibitors. 290,000 compounds, 0.37% hits; also: potency is read from the fitted curve at half-maximal effect; % is scaled to controls: 0 for no effect and ±100 for the full control effect
Target sequence (Q27686 whole entry, looked up): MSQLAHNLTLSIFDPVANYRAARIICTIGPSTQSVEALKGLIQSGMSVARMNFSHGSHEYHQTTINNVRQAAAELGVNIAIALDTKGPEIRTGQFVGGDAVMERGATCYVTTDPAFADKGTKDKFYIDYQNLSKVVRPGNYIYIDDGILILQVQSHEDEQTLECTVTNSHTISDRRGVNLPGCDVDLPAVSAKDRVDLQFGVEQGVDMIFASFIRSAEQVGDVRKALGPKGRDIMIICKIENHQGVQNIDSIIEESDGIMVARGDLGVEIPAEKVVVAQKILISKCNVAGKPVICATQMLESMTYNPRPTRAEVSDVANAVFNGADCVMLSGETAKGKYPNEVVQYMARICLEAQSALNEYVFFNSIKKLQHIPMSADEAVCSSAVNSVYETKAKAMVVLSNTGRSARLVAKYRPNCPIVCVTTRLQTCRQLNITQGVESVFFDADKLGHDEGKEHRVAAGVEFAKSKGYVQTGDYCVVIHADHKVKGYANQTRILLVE
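ATP generated from ADP (0.1 mM) and PEP (0.5 mM) by 0.1 nM LmPK over 1 h at room temperature (pH 7.2 imidazole buffer) was detected by coupled luciferase luminescence. Values were normalized to uninhibited and no-enzyme wells.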
Pf growth 96h: P. falciparum growth inhibition at 96 hours; P. falciparum luciferase reporter growth, 96 h; Potency, µM (highest dose often 28.7 µM), without a hit: top-dose activity change, negative = inhibition, most hits filed as inhibitors; 320,000 compounds, 6.9% hits; also: potency is read from the fitted curve at half-maximal effect; % is scaled to controls: 0 for no effect and ±100 for the full control effect
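Two parasite generations (96 h, 37 C, 5% CO2) of compound exposure in infected erythrocytes (0.05% parasitemia, 2% hematocrit). Luciferase-reporter P. falciparum; decreased luminescence indicates inhibited growth, aimed at apicoplast-acting delayed death.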
Shiga toxin inh: blocks Shiga toxin action in Vero cells. Vero cells, Shiga toxin protein synthesis inhibition reporter. inhibition, % at 38.7 µM. 290,000 compounds, 9.2% hits; in the data active = inhibition mostly above about 28%, no sharp cut-off; inactive = mostly below about 43%; also: 0% is about no effect
Pf growth 48h: inhibits P. falciparum growth in the first generation, 48 h. AID 504832. Potency, µM (highest dose often 28.7 µM), for inactives: at the top dose activity change, negative = inhibition, hits mostly inhibitors. 310,000 compounds, 5.9% hits. P. falciparum luciferase growth in erythrocytes, 48 h; also: potency is read from the fitted curve at half-maximal effect; % is scaled to controls: 0 for no effect and ±100 for the full control effect
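Luminescence readout; reporter = integrated firefly luciferase in P. falciparum. RBC culture at 2% hematocrit, 0.1% parasitemia final, 37 C/5% CO2; decreased signal taken as growth inhibition.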
CHX counter: counter-screen hit for Shiga toxin inhibitors, cycloheximide; max response, %; cell reporter, cycloheximide protein synthesis inhibition counterscreen; 300,000 compounds, 12% hits; in the data active = max response mostly above about 13%, no sharp cut-off; inactive = mostly below about 14%; also: read at 38.3 µM for the half of the compounds with a filed dose; 0% is about no effect
* hit, by the source's call; i = inactive; ? = inconclusive; · = no result shown; + = active, no number; ! = a repeat was not active; [ ] = another dose, or the depositor's remark. A selection: hits, their analogues and other compounds. The true share with any hit is near 22%. Unless noted, calls follow the shape of the dose curve; as a rule, active = well fitted inhibition curve with a large enough effect; inconclusive = small, poorly fitted or top-dose-only effect, or another doubt; inactive = no such curve, though single readings can be large or run the other way.

SMILES | LmPK inh | Pf growth 96h | Shiga toxin inh | Pf growth 48h | CHX counter
COc1ccc(O[C@H]2C=C[C@@H](c3ccccc3)O[C@@H]2CO/N=C(\C)CCC(=O)OC[C@H]2O[C@H](c3ccccc3)C=C[C@@H]2Oc2ccc(OC)cc2)cc1 | 2.4% | 2.33µM* | 4.4 | 2.62µM* | -0.6
CC(=O)Nc1cc2c3c(c1)CCC(=O)N3CCC2 | -3.8% | 41.9% | -8.3 | 18.0% | -4.3
N#Cc1cc2c(nc1SCc1cccnc1)CCCCC2 | 2.2% | · | 129.6* | ? | 16.5
CCOC(=O)c1c(NC(=O)CSc2nnc(C)s2)sc2c1CCC(C)C2 (configuration not stated) | 2.0% | 16.5% | -10.2 | 11.7µM* | -1.4
Cc1ccc(C(=O)NCCc2ccccc2)cc1N1CCCC1=O | -8.3% | ? | 26.2 | 32.6% | 13.0
Cc1ccc(NC(=O)c2ccc(OC(=O)COc3ccc(Cl)cc3C)cc2)cc1 | -1.9% | 376.9% | 14.7 | 262.8% | 45.8*
COCCCNc1nc2c(-c3ccc(C)cc3)nnn2c2ccccc12 | 2.7% | 12.3% | 71.8* | 72.5% | 38.5*
COc1ccc(OC)c(-c2cc(C(=O)Nc3c(C)nn(Cc4ccccc4C)c3C)no2)c1 | 0.0% | 17.1% | -11.0 | 5.22µM* | 10.2
COc1cccc(C(=O)N2CCN(c3ncccn3)CC2)c1 | 2.1% | 0.0% | -6.4 | 6.0% | -3.3
COc1cc(NC(=O)CN2CCC(C)CC2)c(C)cc1[N+](=O)[O-] | 3.4% | 9.6% | + | -13.0% | 9.1
Cc1ccc(NC(=O)NCc2nc3ccccc3n2C)cc1 | 0.9% | 11.1% | 2.0 | -24.1% | 5.8
CCOc1ccc(NC(=O)CCC(=O)NNC(=O)c2ccco2)cc1 | -1.7% | 0.9% | 1.5 | 6.7% | -0.9
CCCCC1=CC2=CC(=O)C(C)(OC(=O)CC)C(=O)C2=CN1c1ccccc1 (configuration not stated) | -0.6%[11.5 µM] | 13.1µM* | 0.9 | 10.4µM* | -2.1
c1ccc(-c2csc3ncnc(N4CCOCC4)c23)cc1 | -7.5% | 32.0% | -8.1 | -4.3% | 2.3
COc1cc2c(cc1OC)/C(=C/C(=O)c1ccccc1F)NCC2 | 0.5% | 0.1% | -13.9 | -10.4% | -1.8
Cc1ccc(-c2nn3c(C)nnc3s2)cc1NC(=O)c1cccs1 | 2.9% | · | 13.7 | ? | 0.6
C=CCn1c(C(O)c2ccccc2)nc2ccccc21 (configuration not stated) | -1.9% | -23.3% | · | 31.0% | 16.0*
COc1ccc(CC(O)COS(N)(=O)=O)cc1 (configuration not stated) | -7.0% | ? | -3.6 | 18.3% | -2.2
CN1CCN(C(=O)c2cc3cc(Cl)ccc3[nH]2)CC1 | -4.3% | 10.4µM* | 27.7 | -10.6% | 12.4*!
O=C(CS(=O)c1ccc(F)cc1)N1CCOCC1 (configuration not stated) | -4.7% | 9.3% | 0.7 | -4.8%[0.00184 µM] | -5.0
COc1cccc(NC(=O)CCS(=O)(=O)c2cccs2)c1 | -1.7% | -20.0% | 78.4* | 86.6% | 46.9*
COc1cccc(/C=C/C(=O)OCC(=O)Nc2cccc(S(=O)(=O)N3CCOCC3)c2)c1OC | 0.3% | 15.7% | 31.1 | -15.9% | 13.1
O=C(COc1ccc(-c2ccccc2)cc1)N1CCN(C(=O)c2cccs2)CC1 | 3.2% | 10.4% | 40.2* | 4.1% | 15.2*
CCc1nnc(N/N=C/c2ccccc2F)n1N | 1.1% | -21.8% | 48.5 | 28.2% | 10.0
CCCNC(=O)c1ccc(N2CCC3(CC2)CC(c2ccccc2)=NO3)c(NC(=O)c2cccc(C)c2)c1 | 7.8% | 1.85µM* | 8.9 | 8.28µM* | -0.7
SMILES | LmPK inh | Pf growth 96h | Shiga toxin inh | Pf growth 48h | CHX counter
O=C(O)c1ccc(N/N=C/C2=C(N3CCOCC3)C(=C\c3ccccc3)/CC2)cc1 | -2.2% | 33.0% | 74.4* | ? | 37.6*
CCOc1ccc(N(CC(=O)Nc2ccccc2Cl)S(C)(=O)=O)cc1 | 1.0% | ? | 74.1* | 0.0% | 28.1*
CC(C)C(=O)NCCc1nc2ccccc2n1C | -1.3% | · | -13.4 | 21.2% | -2.3
CC(C)(C)c1ccc(O)c(N)c1 | 6.5% | 13.1µM* | -3.0 | ? | -4.4
O=C(CSc1n[nH]c(-c2ccccc2Br)n1)NCCN1C(=O)CSC1=O | 2.1% | -4.2% | -3.6 | 18.8% | -2.1
CSc1ncc(C(=O)Nc2ccccc2)cn1 | -3.6% | 310.7% | -1.9 | 32.0% | -2.4
Cc1sc(NC(=O)C2C3C=CC(C3)C2C(=O)O)c(C(N)=O)c1-c1ccc(C(C)C)cc1 (configuration not stated) | 6.0% | -5.7% | -2.6 | 1.2% | -1.7
CCC(=O)Nc1c(C)nn(-c2ccc(C)c(C)c2)c1C | 2.8% | -16.3% | 65.2* | -2.6% | 21.9*
C=CCNS(=O)(=O)c1ccc(OCC(=O)OC)cc1 | -5.9% | 5.6% | -2.7 | 4.4% | -5.3
CCn1cc(C(=S)N2CCC(C(N)=O)CC2)c2ccccc21 | -2.2% | -0.4% | 15.4 | -4.5%[5.75 µM] | -1.9
CC[C@H](C)[C@H](NC(=O)[C@H](CCCNC(=N)N)NC(=O)[C@@H]1CCCN1C(=O)[C@H](Cc1ccccc1)NC(=O)[C@H](Cc1cnc[nH]1)NC(=O)[C@H](CCCNC(=N)N)NC(=O)[C@@H](NC(=O)[C@H](C)NC(=O)[C@H](CCC(=O)O)NC(=O)[C@H](CC(N)=O)NC(=O)[C@@H](N)CCCCN)C(C)C)C(=O)N[C@@H](Cc1c[nH]c2ccccc12)C(=O)N[C@@H](CC(C)C)C(=O)O | · | · | -5.6 | · | -4.5
Cc1cc(/C=C(\C#N)C(=O)NCc2ccco2)c(C)n1C1CCCC1 | 4.9% | · | 85.0* | 17.1% | 50.9*
COc1ccc(-c2cc3cccc(OC)c3oc2=O)cc1 | -16.8% | ? | 63.8* | 87.8% | 27.7*
C/C(CC(=O)Nc1ccc(OCc2ccccc2)cc1)=N\NC(=O)C(=O)Nc1ccccc1C | 0.2% | ? | 65.1* | ? | 26.3*
O=C(O)c1nc2ccccc2nc1C(=O)O | 3.4% | ? | 80.9* | 100.3% | 46.0*
O=C(Nc1nc2ccccc2[nH]1)C1CC(=O)N(c2ccc3c(c2)OCCO3)C1 (configuration not stated) | 5.0% | 8.28µM* | 41.6 | 5.5% | 28.2*
Cc1ccc(-c2c(C#N)c(N)nc3c2CCCC3)o1 | -22.2% | ? | 20.5 | 10.4µM* | 1.1
COC(=O)c1sccc1NC(=O)Nc1ccc(F)cc1 | ? | -12.2% | 20.3 | 28.1% | 29.8*
CCC(=O)N/C(N)=N/c1nc(C)c2cc(C)c(C)cc2n1 | -0.7% | 1.65µM* | 20.9 | 1.65µM* | 8.9
Cc1cccc(NC(=O)/C(C#N)=C/c2ccc(Cl)cc2)n1 | -3.5% | 26.9% | 12.5 | 0.9% | 1.2
C#CCOCCOCCOCCNc1nc(N2CCN(C(=O)Cn3cc(CCCN=C(N)N)nn3)CC2)nc(N2CCN(C(=O)[C@H]([C@@H](C)O)n3cc(CCCCN)nn3)CC2)n1 | · | 10.4µM* | · | 0.4% | ·
COc1cccc(N2CCN(c3ccc4nnc(CCC(=O)Nc5ncccc5C)n4n3)CC2)c1 | 5.1% | 28.6% | -10.8 | ? | -1.5
